# VDR inh: vitamin D3 receptor (human) inhibition. VDR-SRC2-3 peptide fluorescence polarization, 2 h. Potency, µM, inactives show max response, negative = inhibition, actives largely listed as inhibitors. 0.93% of 400,000 active. AID 504847; further: potency means the concentration at half of the fitted maximal effect
#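 VDR–SRC2-3 interaction, FP format. Cmpds 23 nl via pintool, brief spin, 2 h ambient incubation.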
# GLS inhibitor: glutaminase GLS (human) inhibition; Potency, µM (top dose mostly 45.5 µM), for inactives: at the highest dose activity change, negative = inhibition, hits mostly inhibitors; GLS enzymatic activity, qHTS titration; O94925; 0.21% of 410,000 active; AID 624170; further: potency means the concentration at half of the fitted maximal effect
# Target sequence (O94925 whole entry, looked up): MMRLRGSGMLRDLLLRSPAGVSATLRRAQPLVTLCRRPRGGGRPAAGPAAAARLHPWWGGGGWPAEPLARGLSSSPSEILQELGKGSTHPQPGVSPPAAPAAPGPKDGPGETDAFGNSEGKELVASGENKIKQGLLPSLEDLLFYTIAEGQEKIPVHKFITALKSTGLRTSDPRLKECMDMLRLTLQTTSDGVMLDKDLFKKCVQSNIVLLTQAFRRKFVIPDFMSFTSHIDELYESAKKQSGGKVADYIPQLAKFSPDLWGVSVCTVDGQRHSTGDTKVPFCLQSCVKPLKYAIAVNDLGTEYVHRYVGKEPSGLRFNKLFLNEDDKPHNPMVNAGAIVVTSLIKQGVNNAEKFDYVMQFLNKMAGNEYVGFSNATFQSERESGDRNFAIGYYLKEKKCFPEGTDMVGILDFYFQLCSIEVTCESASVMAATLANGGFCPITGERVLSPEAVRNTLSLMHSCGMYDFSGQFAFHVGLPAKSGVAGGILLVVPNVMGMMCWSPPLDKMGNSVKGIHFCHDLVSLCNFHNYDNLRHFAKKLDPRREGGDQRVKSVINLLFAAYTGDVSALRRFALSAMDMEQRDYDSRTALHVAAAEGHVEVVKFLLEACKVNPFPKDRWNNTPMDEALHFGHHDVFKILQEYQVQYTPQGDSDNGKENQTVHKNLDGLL
#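 hKGA; 45 mM KH2PO4 pH 8.2 + 0.02% Tween-20; cpd via pin tool; 1 mM Gln soln; GluOx/HRP/Amplex Red; RT 30 min; fluor. t0 & final.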
# GCN5L2 inh: GCN5L2 (KAT2A) acetyltransferase inhibition. 0.21% of 390,000 active. Potency, µM (titrated, usually from 58.9 µM), without a hit: top-dose activity change, negative = inhibition, actives largely listed as inhibitors. GCN5L2 HAT assay, ThioGlo1 CoA-SH fluorescence; further: potency means the concentration at half of the fitted maximal effect
#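 GCN5L2 (20 nM) in 50mM HEPES pH 7.5, 0.1mM EDTA, 0.01% Tween-20 preincubated 15 min with compounds at room temperature. Reaction started with H3(1-25) 75uM, acetyl-CoA 70uM, ThioGlo1 50uM; CoA-thiol fluorescence (Ex340/Em540) read at 0 and 20 min.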
# PLK1 PBD block: inhibitors of human PLK1 polo-box domain binding | Plk1 PBD binding of FITC phosphopeptide, fluorescence polarization | Potency, µM, inactives show max response, negative = inhibition, hits mostly inhibitors | 2.8% of 360,000 active | AID 720504; further: potency means the concentration at half of the fitted maximal effect; series mostly up to about 57 µM; nearly all actives have a fitted effect of over 65% in size
# PI4K2A block: inhibitors of human PI4K2A; AID 1346378; 0.13% of 420,000 active; activity change, negative = inhibition, % at 76.9 µM; purified PI4K2A, ADP-Glo luminescence, 1 h; active compounds read low; in the data active means activity change below about -50%; inconclusive means mostly about -30% to -49%;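 further: -100% = wells without enzyme as full effect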
#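 PI4K2A activity was measured by ADP-Glo luminescence: enzyme (4 ug/mL stock) and phosphatidylinositol (1.2 mM stock) in Tris pH 7.5/MgCl2/EGTA/Triton X-100 buffer were reacted with ATP (300 microM stock) for one hour at ambient temperature.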
# Numbers without * were called inactive; u = inconclusive; x = no result given. Hits are enriched below; roughly 3.1% of the tested compounds scored in any of these assays. Unless noted, the call rests on the fitted dose curve; in most records, active means well fitted curve in the direction sought with a large enough effect; inconclusive means small, poorly fitted or top-dose-only effect, or another doubt; inactive means no such curve, though single readings can be large; an effect the other way counts as inactive or inconclusive. Unless noted, on the % scale 0 is the no-effect control and ±100 the full control effect.
SMILES,VDR inh,GLS inhibitor,GCN5L2 inh,PLK1 PBD block,PI4K2A block
Cc1nc(N)nc(N/N=C/c2c(F)cccc2Cl)n1,-1%,-17%,-9%,2%,14
Cc1ccccc1S(=O)(=O)N1CCN(c2nc(-c3cccs3)nc3ccccc23)CC1,-8%,x,x,x,x
CC(C)(C)c1cc(=O)n2c(C#N)c(C#N)nc2[nH]1,-1%,0%,-14%,-14%,-9
Cn1cnc(C(=O)N2CCc3ccccc3C2)c1C(=O)N1CCc2ccccc2C1,-17%,5%,u,21µM*,-5
CCN(CC)CCC(c1cc(OC)c(OC)c(OC)c1)c1c(OC)cc(OC)c2c1OC(=O)CC2c1ccc(N(C)C)cc1 (stereo unspecified),-14%,x,x,x,x
CCN(Cc1ccccc1)c1ccc(/C=N/NS(=O)(=O)c2ccc(C)c([N+](=O)[O-])c2)cc1,u,15%,-16%,24µM*,-1
CC1CCCCN1c1ccc(N)cc1C(N)=O (stereo unspecified),-2%,2µM*,0%,-10%,0
Cc1ccc(CSc2nc3ccccc3c(=O)n2Cc2ccco2)cc1,-10%,4%,-8%,27µM*,-8
Cc1sc(-n2c(C)cc(/C=N/n3cnnc3)c2C)c(C#N)c1C,u,-21%,-8%,17µM*,4
Cc1cc(C(=O)OCC(=O)NC(C)C)c2ccccc2n1,u,u,4%,12µM*,-3
c1ccc(CNc2ncnc3c2ncn3Cc2ccccc2)cc1,-18%,x,x,x,x
Cc1ccc([N+](=O)[O-])cc1S(=O)(=O)n1ccnc1C,u,u,0%,4.2µM*,-5
O=C(Nc1cccc(F)c1)C1CCN(c2nc3ccccc3[nH]2)CC1,11%,1%,-9%,x,3
O=C(NC1CCCCN(Cc2ccc(Cl)cc2)C1=O)C1C2CC3CC(C2)CC1C3 (stereo unspecified),x,x,x,x,5
O=S1(=O)c2ccc(Br)cc2OC(COCc2ccccc2)CN1Cc1ccccc1 (stereo unspecified),u,8%,-9%,24µM*,0
CC(C)(C#N)NC(=O)C(=O)c1c(-c2ccccc2)cc2ccccn12,6%,-1%,-7%,-3%,-6
CCCCCC(=O)Nc1ccc(-c2csc(C)n2)cc1,-5%,6%,0%,-4%,-5
Cc1cccc(/C=C2/SC(=O)N(Cc3ccccc3Cl)C2=O)n1,18%,-6%,0%,2%,-3
CCOC(=O)Cc1csc(SCn2nnc3ccccc3c2=O)n1,0%,-5%,-24%,-11%,3
CCOC(=O)CSc1nc(N)cc(=O)[nH]1,15%,-11%,-4%,-9%,2
COc1cccc(Sc2nc(N(C)C)ncc2S(=O)(=O)c2ccc(Cl)cc2)c1,12%,x,x,x,x
S=c1[nH]nc(COc2ccccc2)n1/N=C/c1ccccc1Br,-19%,9%,-5%,u,-13
CCOC(=O)c1c(S(=O)(=O)N2CCC(C(=O)Nc3ccc(C)cn3)CC2)c(C)n(C)c1C,2%,-3%,-2%,x,-1
CCCCCCC(O)C/C=C\CCCCCCCC(=O)O (stereo unspecified),x,3%,x,x,x
COc1ccccc1NC(=S)OC1CCC12CCC(c1ccccc1)CC2 (stereo unspecified),x,x,x,x,0
SMILES,VDR inh,GLS inhibitor,GCN5L2 inh,PLK1 PBD block,PI4K2A block
O=C(COc1ncnc2sccc12)NC1CCCCC1,-15%,5%,-4%,4%,2
CCOc1cccc(NC(=O)/C(C#N)=C\c2cccnc2)c1,u,u,-3%,19µM*,7
O=C(NCc1ccccc1)c1cc(-c2cccs2)on1,-9%,1%,2.5µM*,-6%,1
Cc1ccc(S(=O)(=O)N(C)CCN(C)c2nc(-c3cccs3)nc3ccccc23)cc1,-20%,x,x,x,x
Cc1sc(NC(=O)C2CCCC2)c(C#N)c1C,u,3%,-9%,27µM*,0
COc1ccc(-n2nnnc2S(=O)(=O)Cc2ccc(C(=O)O)cc2)cc1,u,0%,-15%,30µM*,64
COc1ccc(/C=C/C(=O)c2c(O)cc(C)oc2=O)c(OC)c1,0%,8%,u,9%,-6
COC(=O)c1ccccc1CSc1nsc(C)c1C#N,-25%,-12%,-1%,13µM*,-4

# From PubChem
